Results reported in PubChem BioAssay (NCATS).
Records with an inconclusive call do not appear. Calls of active or inactive are those of the source. The call rests on the fitted dose curve; in most records, active means well fitted inhibition curve with a large enough effect; inconclusive means small, poorly fitted or top-dose-only effect; inactive means flat fitted curve, though single readings scatter.

Tests used:
Experiment in all cases: qHTS profiling for inhibitors of Plasmodium falciparum proliferation (AID 504749); further: nearly all actives have a fitted effect of over 60% in size
Conditions in all cases: P. falciparum in erythrocytes, SYBR Green DNA, 72 h; series mostly up to 28.7 µM
CP266 = tested on: CP266
Outline: (§1)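 Readout was DNA-dye fluorescence from lysed cultures, ex 485/em 535 nm. Parasitized red cells had grown 72 h with compound; data scaled between 0.29 uM artemisinin and DMSO wells and corrected using vehicle-only plates.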

CP268 = tested on: CP268
Outline: as §1

CP269 = tested on: CP269
Outline: as §1

CP286 = tested on: CP286
Outline: as §1

CP291 = tested on: CP291
Outline: as §1

CP297 = tested on: CP297
Outline: as §1

CP305 = tested on: CP305
Outline: as §1

CP315 = tested on: CP315
Outline: as §1

CP325 = tested on: CP325
Outline: as §1

CP329 = tested on: CP329
Outline: as §1

CP335 = tested on: CP335
Outline: as §1

DFO2036 = tested on: DFO2036
Outline: as §1

DIV14 = tested on: DIV14
Outline: as §1

DIV17 = tested on: DIV17
Outline: as §1

DIV30 = tested on: DIV30
Outline: as §1

Dd2 = tested on: Dd2
Outline: as §1

ECU = tested on: ECU
Outline: as §1

FAB9 = tested on: FAB9
Outline: as §1

GB4 = tested on: GB4
Outline: as §1

HB3 = tested on: HB3
Outline: as §1

ICS = tested on: ICS
Outline: as §1

JCK = tested on: JCK
Outline: as §1

N140 = tested on: N140
Outline: as §1

P93_24 = tested on: P93_24
Outline: as §1

P94_40 = tested on: P94_40
Outline: as §1

PAD = tested on: PAD
Outline: as §1

PC15 = tested on: PC15
Outline: as §1

PC26 = tested on: PC26
Outline: as §1

PC49 = tested on: PC49
Outline: as §1

SC27B = tested on: SC27B
Outline: as §1

TAB109 = tested on: TAB109
Outline: as §1

TAB113 = tested on: TAB113
Outline: as §1

TAB165 = tested on: TAB165
Outline: as §1

W2 = tested on: W2
Outline: as §1

Measured: Potency

C=CCn1c(=O)n(C2OC(CO)C(O)C2O)c2nc(N)[nH]c(=O)c21 (centres undefined)
inactive: CP266 | CP268 | CP269 | CP286 | CP291 | CP297 | CP305 | CP315 | CP325 | CP329 | CP335 | DFO2036 | DIV14 | DIV17 | DIV30 | Dd2 | ECU | FAB9 | GB4 | HB3 | ICS | JCK | N140 | P93_24 | P94_40 | PAD | PC15 | PC26 | PC49 | SC27B | TAB109 | TAB113 | TAB165 | W2
